Unmarked numbers belong to inactive results. A call without a number means that no potency is given here. The source made the active and inactive calls. The call rests on the fitted dose curve.
Test: G protein-coupled receptor (GPCR) small molecule agonists, calcium flux assay: HEK293 wild type cell line counter screen (AID 1920065)
Conditions: HEK293 WT calcium flux, fluorescence, agonist mode; series mostly up to 57.6 µM
Description: U.S. Tox21 Program National Center for Advancing Translational Sciences [NCATS] Division of Preclinical Innovation [DPI] U.S. Environmental Protection Agency [EPA] National Institutes of Environmental Health Sciences [NIEHS] National Toxicology Program [NTP] U.S. Food and Drug Administration [FDA] Assay overview: The increased intracellular calcium release that occurred upon G protein-coupled receptor (GPCR) activation led to the frequent use of calcium flux assays to detect GPCR activation. For the purpose of studying and screening compounds that may activate GPCR, receptor-overexpressing models were typically generated using Hek293 wild-type (WT) cells. In order to eliminate the compounds that may have induced calcium release for non-specific activation, a counter-assay utilizing calcium flux on Hek293 WT cells was performed. The data were formulated in order to serve as a control for any calcium flux detection utilizing Hek293 cells with either GPCR overexpression or gene modification. The procurement of Hek293 WT cells from ATCC. Fluorescence intensity can be utilized to determine the activation of the compound in a calcium flux assay. As a counter control, this cell line was utilized to screen the Tox21 10K compound library.
Assay Protocol Summary: Hek293 cells were dispensed at 1500cells/4uL/well in 1536-well black wall/clear bottom plates using a multidrop dispenser. After the assay plates were incubated at a 37 C/5% CO2 incubator for 18 hours, 4 uL of Calcium Dye Solution was added to each well. The plates were incubated at 37 C for 1 hour. For agonist mode, 23 nL of compounds dissolved in DMSO, positive control (ATP) or DMSO only was transferred to the assay plate by a pin tool station. The fluorescence intensity in the plates was measured using FDSS 7000EX kinetic plate reader with a filter set of Ex/Em=480/540 for 3 min at 1 sec intervals. Each test compound was measured at 15 concentrations and in triplicates.

Compound | Potency | activation
N#Cc1c2ccccc2cc2ccccc12 | inactive | 
O=C(O)C(F)(F)C(F)(F)C(F)(F)C(F)(F)C(F)(F)C(F)(F)C(F)(F)C(F)(F)C(F)(F)F | inactive | 
O=[N+]([O-])c1cc(Cl)c(Cl)cc1Cl | inactive | 
CNC(C)Cc1ccc2c(c1)OCO2 (stereo not given) | inactive | 
O=[N+]([O-])c1ccccc1CCl | inactive | 
CON(C)C(=O)Nc1ccc(Br)c(Cl)c1 | inactive | 
CN1C(=O)CN=C(c2ccccc2)c2cc([N+](=O)[O-])ccc21 | inactive | 
CCN[C@@H](C)Cc1cccc(C(F)(F)F)c1 | inactive | 
N#CCCC(Br)(C#N)CBr (stereo not given) | inactive | 
C1CCNCC1 | inactive | 
CCOP(=S)(OCC)SCS(=O)(=O)CC | inactive | 
Nc1ccc(Cc2ccc(N)c(Cl)c2)cc1Cl | inactive | 
COP(=O)(OC)O/C(C)=C/C(=O)N(C)C | inactive | 
CCOC(=O)Cc1ccccc1 | inactive | 
CC(=O)OCC1=C(C(=O)O)N2C(=O)[C@@H](N)[C@H]2SC1 |  | 1.18% [at 11.8 µM]
Cc1cccc(C)c1NC1=NCCCS1 | inactive | 
O=C(N[C@H]1N=C(c2ccccc2F)c2cccc3c2N(CC3)C1=O)c1cc2ccccc2[nH]1 | inactive | 
CC(C)=CC1C(C(=O)OCc2coc(Cc3ccccc3)c2)C1(C)C (stereo not given) | inactive | 
CC(Oc1cccc(Cl)c1)C(=O)O (stereo not given) | inactive | 
COc1ccc(-c2ccccc2)cc1NNC(=O)OC(C)C | inactive | 

Compound | Potency | activation
Nc1n[nH]c(N)n1 | inactive | 
CCO/N=C(\CC)C1=C(O)CC(c2c(C)cc(C)cc2C)CC1=O (stereo not given) | inactive | 
NC(=O)c1ccc(N)nc1 | inactive | 
O=C1c2ccccc2C(=O)c2ccccc21 |  | 0.614% [at 11.8 µM]
CC(=O)c1cc2c(cc1C)C(C)(C)C(C)CC2(C)C (stereo not given) | inactive | 
CCCCc1ccccc1 | inactive | 
O=C(OC1CCCCC1)c1ccccc1C(=O)OC1CCCCC1 | inactive | 
CC1(c2ccc(Oc3ccccc3)cc2)OC(=O)N(Nc2ccccc2)C1=O (stereo not given) | inactive | 
O=c1[nH]c2ccccc2n1CCCN1CCC(n2c(=O)[nH]c3cc(Cl)ccc32)CC1 | inactive | 
Nc1c(Cl)c(F)nc(OCC(=O)O)c1Cl | inactive | 
CCc1cccc(C)c1N(C(=O)CCl)[C@@H](C)COC | inactive | 
COc1ccc2c(c1OC)C(=O)O[C@H]2[C@@H]1c2cc3c(cc2CCN1C)OCO3 | inactive | 
ClSC(Cl)(Cl)Cl | inactive | 
CCCCCCCCCCCCN=C(N)N |  | 0.159% [at 2.04 µM]
NNCc1ccccc1 | inactive | 
Cc1c([N+](=O)[O-])c(C)c([N+](=O)[O-])c(C(C)(C)C)c1[N+](=O)[O-] | inactive | 
N#CN | inactive | 
CC(C)(C#N)C(C)(C)C#N | inactive | 
COP(=S)(OC)Oc1c(Cl)cc(C)cc1Cl | inactive | 
Cc1cc(Cl)ccc1O[C@H](C)C(=O)O | inactive | 
